We go through 46 compounds from PubChem BioAssay (NCATS).

The test system of test [1] is Zika virus NS2B-NS3 protease (unlinked complex). Briefly: Primary screen GU Rhodamine qHTS for Zika virus inhibitors: Unlinked NS2B-NS3 protease assay (AID 1347159). Note: nearly all actives have a fitted effect of over 60% in size. The procedure, abridged: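 Noncovalent NS2B hydrophilic domain/NS3 protease complex (25 nM final) in 10 mM Tris-HCl pH 8.0, 0.01% Tween 20, preincubated 15 min with compounds (up to 114 microM), then 1.5 microM Rhodamine110 substrate. Fluorescence change over 15 min fitted to 4-parameter Hill.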
(In general: In qHTS, concentration-response curves come from the screen itself.)

For test [2], the system named is Zika virus NS2B-NS3 protease (linked construct). Briefly: Primary screen NINDS Rhodamine qHTS for Zika virus inhibitors (AID 1347160). Note: nearly all actives have a fitted effect of over 55% in size. The procedure, abridged:
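Purified NS2B-NS3 protease with the NS2B hydrophilic domain joined by a flexible linker (25 nM) in 10 mM Tris-HCl pH 8.0, 0.01% Tween 20, preincubated 15 min at RT with compound; Rhodamine110 peptide substrate 1.5 µM; fluorescence change over 15 min; 4-parameter Hill fit.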

SMILES strings stand for the structures. Inconclusive results are not listed. Where a call stands in place of a potency, no number is given. Active and inactive are the calls of the source. Calls come from the whole dose curve; as a rule, active = well fitted inhibition curve with a large enough effect; inconclusive = small, poorly fitted or top-dose-only effect; inactive = no such curve, though single readings can be large or run the other way.

For `C[C@@H](c1ccc2nccn2c1)n1nnc2ncc(-c3cnn(C)c3)nc21`, the Potency result in test [1] and in test [2] was “inactive” throughout.
Turning to `COc1cccc(NCCC2(c3ccccc3)CC(C)(C)OC(C)(C)C2)c1`, the Potency entry in test [1] and in test [2] was “inactive” in each case.
For the compound `COc1cc2c(cc1OC)CN(C(=O)/C=C/c1c(-c3ccccc3)n(C)c3ncccc13)CC2`, the Potency entry in test [1] and in test [2] was “inactive” each time.
Regarding `CCC(C)C1NC(=O)C(Cc2ccccc2)NC(=O)C(CCCCCC(=O)C(O)CO)NC(=O)C2CCCCN2C1=O` (configuration not stated), the Potency entry in test [1] and in test [2] was “inactive” throughout.
In the case of `COC(CCc1ccc(O)cc1)CC(=O)CCc1ccc(O)cc1` (configuration not stated), the Potency entry in test [1] and in test [2] was “inactive” each time.
For the compound `COCc1c(Cl)ccc2c1CC[C@H]2c1ncc[nH]1`, the Potency entry in test [1] and in test [2] was “inactive” each time.
On to `CC(C)CCCCC(=O)N[C@@H](CO)C(=O)N[C@@H](CC(C)C)C(=O)[C@@]1(CO)CO1`, for which the Potency entry in test [1] and in test [2] was “inactive” each time.
On to `C=C1C(=O)OC2CC(C)=C(C(C)CCCOC(C)=O)C(OC(=O)CC(C)CC)C12` (configuration not stated), for which the Potency result in test [1] and in test [2] was “inactive” throughout.
Turning to `COc1ccc(S(=O)(=O)N2CCC[C@H]2C(=O)Nc2cc(C)cc(C)c2)cc1`, the Potency result in test [1] and in test [2] was “inactive” each time.
Take `C=CCC1=C[C@]2(OC)[C@H](C)[C@@H](c3ccc4c(c3)OCO4)O[C@]2(OC)CC1=O`: the Potency entry in test [1] and in test [2] was “inactive” in each case.
As for `CC#CCn1c(N2CCCC(N)C2)nc2c1c(=O)n(Cc1nc(C)c3ccccc3n1)c(=O)n2C` (configuration not stated), the Potency result in test [1] and in test [2] was “inactive” in each case.
As for `Cn1sc(=O)n(Cc2ccccc2)c1=O`, the Potency entry in test [1] and in test [2] was “inactive” in each case.
Regarding `CC1(C)CC[C@]2(C(=O)O)CC[C@]3(C)C(=CCC4[C@@]5(C)C[C@@H](O)[C@H](O)C(CO)(CO)C5CC[C@]43C)C2[C@@H]1O` (some centres not stated), the Potency entry in test [1] and in test [2] was “inactive” each time.
In the case of `CC(C)(O)C1CC(=O)C2(C)C(CCC3(C)C(c4ccoc4)OC(=O)C4OC432)C12CCC(=O)OC2` (configuration not stated), the Potency result in test [1] and in test [2] was “inactive” in each case.
Regarding `N#Cc1cc(-c2ccnc(Nc3ccc(N4CCOCC4)cc3)n2)ccc1OC1CCOCC1`, the Potency result in test [1] and in test [2] was “inactive” throughout.
On to `CCCCC1CCN(CCCN2C(=O)CCc3ccccc32)CC1`, for which the Potency result in test [1] and in test [2] was “inactive” throughout.
With `CCC(=C(c1ccc(OCCN2CCCC2)cc1)c1ccc(OCCN2CCCC2)cc1)c1ccccc1`, the Potency result in test [1] and in test [2] was “inactive” in each case.
Consider `CCn1c(=O)c(-c2ccc(Cl)cc2Cl)cc2cnc(Nc3ccc(N4CCNCC4)c(F)c3)nc21`, for which the Potency result in test [1] and in test [2] was “inactive” throughout.
Turning to `CC(C)=CCC/C(C)=C/COCC1OC(n2ccc(=O)[nH]c2=O)C(O)C1O` (configuration not stated), the Potency entry in test [1] and in test [2] was “inactive” throughout.
For `C=C[C@@]12COC(=O)C(=C)[C@@H]1[C@@H](O)[C@H](C(=C)C(=O)OC)[C@@H](O)C2`, the Potency entry in test [1] and in test [2] was “inactive” each time.
For `Cn1c(=O)c2c(ncn2Cc2ccc(C(C)(C)C)cc2)n(C)c1=O`, the Potency result in test [1] and in test [2] was “inactive” throughout.
With `O=C(NCc1ccccc1-c1ccccc1C(=O)NCCc1ccccn1)OCc1ccccc1`, the Potency entry in test [1] and in test [2] was “inactive” in each case.
Take `Nc1nccc(-c2c(-c3ccc(F)cc3)ncn2C2CCCCC2)n1`: the Potency entry in test [1] and in test [2] was “inactive” each time.
Take `CC(C)(C)Oc1ccc(OCC2Cc3ccccc3CN2C(=O)c2cccc3ccccc23)cc1` (configuration not stated): the Potency result in test [1] and in test [2] was “inactive” each time.
With `COc1ccc2[nH]c(=O)c3c(c2c1)OC(C)(C)C=C3`, the Potency result in test [1] and in test [2] was “inactive” throughout.
As to `OC1(CN2CCC(COc3noc4cccc(O[C@@H]5CCOC5)c34)CC2)CCOCC1`, the Potency result in test [1] and in test [2] was “inactive” in each case.
As to `C[C@@H](NC(=O)c1ccc(C#Cc2cccc(F)c2)cn1)C(C)(C)O`, the Potency entry in test [1] and in test [2] was “inactive” in each case.
On to `C=C1CC2OC(=O)C(COC)C2C(OC(=O)/C(C)=C\C)CC2(C)OC1=CC2=O` (configuration not stated), for which the Potency result in test [1] and in test [2] was “inactive” each time.
With `COC(=O)CC(O)CC(O)/C=C/c1c(C)ccc2c1C(OC(C)=O)CC(C)C2` (configuration not stated), the Potency entry in test [1] and in test [2] was “inactive” in each case.
On to `CO[C@H]1C[C@@H]2CC[C@@H](C)[C@@](O)(O2)C(=O)C(=O)N2CCCC[C@H]2C(=O)O[C@H]([C@@H](C)C[C@@H]2CC[C@@H](O)[C@H](OC)C2)CC(=O)[C@H](C)/C=C(\C)[C@@H](O)[C@@H](OC)C(=O)[C@H](C)C[C@H](C)/C=C/C=C/C=C/1C`, for which the Potency entry in test [1] and in test [2] was “inactive” in each case.
Turning to `CCO[C@H]1CN(C2CCC(O)(c3ccc4c(c3)OCO4)CC2)C[C@@H]1NC(=O)CNC(=O)c1cccc(C(F)(F)F)c1` (some centres not stated), the Potency entry in test [1] and in test [2] was “inactive” in each case.
As for `COc1ccc(CCCN2CCC(COC(c3ccccc3)c3ccccc3)CC2)cc1`, the Potency result in test [1] and in test [2] was “inactive” throughout.
Consider `COc1ccc(Oc2c(Cl)cnn(-c3cc(C)cc(C)c3)c2=O)cc1`, for which the Potency entry in test [1] and in test [2] was “inactive” in each case.
Regarding `Fc1ccc(-c2cncc(CN3CCN(c4cccc5c4OCCO5)CC3)c2)cc1`, the Potency result in test [1] and in test [2] was “inactive” each time.
Consider `NC(=O)c1nc(Nc2ccccc2)sc1NC(=O)C1CCCCC1`, for which the Potency result in test [1] and in test [2] was “inactive” in each case.
As for `COC1C(O)C(OC2CCC3(C)C(CCC45CCC6C7(COC(=O)C7)OC4(O)C6(C)CCC35)C2)OC(C)C1OC1OC(CO)C(OC2OC(CO)C(O)C(O)C2O)C(O)C1O` (configuration not stated), the Potency result in test [1] and in test [2] was “inactive” in each case.
Take `COc1ccc([C@H]2Cc3cccc(O)c3C(=O)O2)cc1OC`: the Potency entry in test [1] and in test [2] was “inactive” in each case.
With `N[C@@H]1c2cccnc2[C@H](OC(=O)N2CCC(n3c(=O)[nH]c4ncccc43)CC2)CC[C@H]1c1cccc(F)c1F`, the Potency result in test [1] and in test [2] was “inactive” each time.
As for `Cc1nc(NC(=O)N2CCCC2C(N)=O)sc1-c1ccnc(C(C)(C)C(F)(F)F)c1` (configuration not stated), the Potency result in test [1] and in test [2] was “inactive” throughout.
Turning to `O=c1cc(N2CCN(c3cccc(C(F)(F)F)c3)CC2)[nH]c(=O)n1C1CCCCC1`, the Potency result in test [1] and in test [2] was “inactive” in each case.
Consider `CCn1c(-c2nonc2N)nc2c(C#CCO)ncc(OCCCN)c21`, for which the Potency result in test [1] and in test [2] was “inactive” in each case.
`CC1(CO)CC2C(O)C3=C(CC(C)(O)C2C1)C(=O)OC3` (configuration not stated): the Potency result in test [1] and in test [2] was “inactive” throughout.
For the compound `Cc1ccc(NC(=O)c2ccc(CN3CCNCC3)cc2)cc1Nc1nccc(-c2cccnc2)n1`, the Potency result in test [1] and in test [2] was “inactive” each time.
Take `O=C(Nc1ccc2[nH]c(=O)oc2c1)C(=O)N1CCC(Cc2ccc(F)cc2)CC1`: the Potency entry in test [1] and in test [2] was “inactive” throughout.
As for `CCN(CC)CCCS(=O)(=O)N[C@H](CCc1ccccc1)c1nc(Cc2ccc(Br)cc2)no1`, the Potency entry in test [1] and in test [2] was “inactive” throughout.
For the compound `Cc1ccc(-c2ncccn2)c(C(=O)N2C[C@H](COc3ccc(F)cn3)CC[C@H]2C)c1`, the Potency entry in test [1] and in test [2] was “inactive” throughout.
